The record followed here is PubChem BioAssay (EPA / NIEHS).

Assay [1] is described as follows: IUF_NPC2c_oligodendrocyte_migration_120hr: Leibniz Research Institute for Environmental Medicine (IUF) 120-hour Neural Progenitor Cell Migration Assay for Oligodendrocyte Migration (NPC2c) (AID 2284297).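 Also: O4-positive oligodendrocyte migration distance divided by radial glia migration distance.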 Put shortly: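 Using fetal brain neural progenitor spheres differentiating in N2 medium at 37C, compounds were present for 120 h. Oligodendrocyte migration distance, normalized to radial glia migration, was measured from imaged O4 staining.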

Assay [2] is described as follows: IUF_NPC2a_radial_glia_migration_120hr: Leibniz Research Institute for Environmental Medicine (IUF) 120-hour Neural Progenitor Cell Migration Assay for Radial Glia Migration (NPC2a) (AID 2284298). Put shortly:
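Exposure of 0.3 mm primary hNPC spheres runs day 0 to 120 h with a half-volume medium change at day 3. Fixed cells get Hoechst staining; high-content analysis of nuclear positions yields radial glia migration distance per well, compared against DMSO controls.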

Assay [3] can be described thus: IUF_NPC2a_radial_glia_migration_72hr: Leibniz Research Institute for Environmental Medicine (IUF) 72-hour Neural Progenitor Cell Migration Assay for Radial Glia Migration (NPC2a) (AID 2284299). Put shortly: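 Radial glia migration (µm, sphere core edge to migration front, four directions averaged) from brightfield images at 72 h; hNPC spheres differentiating on PDL/laminin in N2 medium, compound exposure at 7 concentrations from plating.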

Assay [4] is described as follows: IUF_NPC2b_neuronal_migration_120hr: Leibniz Research Institute for Environmental Medicine (IUF) 120-hour Neural Progenitor Cell Migration Assay for Neuron Migration (NPC2b) (AID 2284300). The gist of the method:
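Fetal human NPC spheres migrate on PDL/laminin during 120 h compound treatment; neuronal migration distance, glia-normalized, scored versus DMSO control.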

Read-out in assay [5]: Plasminogen activator inhibitor-1 (PAI1), SERPINE1 (gene 5054)
Put plainly: BSK_MyoF_PAI1: BioMAP Diversity Plus: MyoF Assay for Plasminogen activator inhibitor-1 (PAI1) Biomarker Activity (AID 2284256).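 As to outcome: PAI-1 protein level measured by ELISA in fibroblast cultures; PAI-1 read 24 h after compound addition.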 The conditions noted are these: primary human lung fibroblasts. Put shortly:
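In this multiplexed primary-cell system, fibroblasts from human lung received compound for 24 h before ELISA detection of PAI-1; overt toxicity was checked by SRB (0.1%, TCA-fixed, 560 nm) in parallel wells.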

Read-out in assay [6]: Interleukin-8 (IL8), CXCL8 (gene 3576)
Put plainly: BSK_MyoF_IL8: BioMAP Diversity Plus: MyoF Assay for Interleukin-8 (IL8) Biomarker Activity (AID 2284261). The conditions noted are these: primary human lung fibroblasts. Put shortly:
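DMSO-normalised, upward-fitted IL-8 ELISA signal; human lung fibroblasts, 24 h chemical treatment.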

Read-out in another assay: Decorin, DCN (gene 1634)
Briefly: BSK_MyoF_Decorin: BioMAP Diversity Plus: MyoF Assay for Decorin Biomarker Activity (AID 2284265). The conditions noted are these: primary human lung fibroblasts. Put shortly: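 In this multiplexed fibroblast system, secreted or surface decorin is detected by ELISA one day after dosing, with increases scored against the DMSO vehicle.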

A short description of assay [7]: BSK_MyoF_SRB: Viability Assessment in the BioMAP Diversity Plus: MyoF Assay (AID 2284267).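 Also: total protein by SRB absorbance in parallel cultures as cytotoxicity measure; cells assessed 24 h after compound addition.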 The conditions noted are these: primary human lung fibroblasts. Put shortly: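 Cytotoxicity read-out: after 10% TCA fixation, parallel human lung fibroblast cultures were stained with 0.1% SRB at 24 h post-dosing and read at 560 nm; DMSO served as baseline.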
Read-out in assay [8]: Matrix Metallopeptidase 1 (MMP1), MMP1 (gene 4312)
Put plainly: BSK_MyoF_MMP1: BioMAP Diversity Plus: MyoF Assay for Matrix Metallopeptidase 1 (MMP1) Biomarker Activity (AID 2284268). The conditions noted are these: primary human lung fibroblasts. Put shortly: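 Fibroblasts from human lung receive compound for 24 h before ELISA quantitation of MMP1. DMSO serves as baseline, and the endpoint is fitted for signal gain.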

Read-out in assay [9]: TIMP metallopeptidase inhibitor 1 (TIMP1), TIMP1 (gene 7076)
Put plainly: BSK_MyoF_TIMP1: BioMAP Diversity Plus: MyoF Assay for TIMP metallopeptidase inhibitor 1 (TIMP1) Biomarker Activity (AID 2284269). The conditions noted are these: primary human lung fibroblasts. The gist of the method:
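Primary human lung fibroblasts, MyoF multiplex system; chemical exposure 24 h; TIMP-1 by ELISA; positive fitting direction vs DMSO control.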

Active and inactive are the calls of the source. The calls were made as follows: active = hit-call score of the fitted dose curve at least 0.9, where 1 is the maximum; inactive = score below 0.9.

In the case of `S=C(S)NCCNC(=S)S.[Mn+2].[S-]C([S-])=NCCN=C([S-])[S-].[Zn+2]`, the molecule was called inactive in assay [1], in [2], in assay [3] and in [4].
As usually defined, the AC50 is the midpoint of the concentration-response curve, whichever way the signal moves. On to `Cc1nn(C)c(Oc2ccccc2)c1C=NOCc1ccc(C(=O)OC(C)(C)C)cc1`, for which the AC50 in assay [1] is 12.5 µM (active); in assay [2] it was 5.23 µM (active); in [3], 2.48 µM (active); in assay [4] it was 6.63 µM (active).
For `CC(C)(c1ccc(O)cc1)c1ccc(O)cc1`, the call in assay [1], in assay [2], in assay [3] and in [4] was inactive.
Regarding `C#CCOC(=O)[C@@H](C)Oc1ccc(Oc2ncc(Cl)cc2F)cc1`, the call in [1], in assay [2], in assay [3] and in [4] was inactive.
On to `COCCO`, for which the outcome in assay [5] is “inactive”; in assay [6], “inactive”; with Decorin, DCN (gene 1634) it was “inactive”; in [7] it was “inactive”; in assay [8], “inactive”; in [9] it was “inactive”.
`N#CSCSc1nc2ccccc2s1`: the AC50 in assay [5] is 7.79 µM (active); in assay [6], 11.2 µM (active); in the assay with Decorin, DCN (gene 1634), 5.27 µM (active); in assay [7], 5.55 µM (active); in assay [8], 3.63 µM (active); in [9], 11.4 µM (active).
Turning to `CCC(C)OC(=O)N1CCCCC1CCO` (centres undefined), the outcome is “inactive” in assay [5]; “inactive” in [6]; “inactive” with Decorin, DCN (gene 1634); “inactive” in [7]; “inactive” in assay [8]; “inactive” in [9].
In the case of `CCCN(CCC)C(=O)SCC`, the result in assay [1], in assay [2], in [3] and in assay [4] was inactive.
For the molecule `CSC(=O)c1cccc2nnsc12`, the molecule was called inactive in [1], in assay [2], in [3] and in [4].
Consider `O=C(O)c1ccccc1`, for which the molecule was classed as inactive in assay [1], in [2], in assay [3] and in assay [4].
For `S=C([S-])NCCNC(=S)[S-].[Mn+2]`, the result in [1], in [2], in assay [3] and in [4] was inactive.
For the molecule `CCN(CC)C(=O)c1cccc(C)c1`, the molecule was classed as inactive in [1], in assay [2], in assay [3] and in [4].
